In PubChem BioAssay (NCI):
About 83,000 compounds went through this panel and 20% of them were active in at least one assay; those are over-represented in the sample as a whole.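 How to read the values: 0–100, growth inhibition (40 = 60% inhibited); 0, no net growth; -100 to 0, cell death (-40 = 40% of starting cells died; -100 = all dead).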 Active and inactive are the calls of the source. How the source made its calls: active means growth percent below 10; inactive means the rest.

System: SNB-75 CNS
Assay: NCI-60 one-dose screen, 48 h (100 = growth as untreated, 0 = no growth, -100 = all killed)
Conditions: 10 µM unless noted

| Compound | growth |
| --- | --- |
| CC(C)OC1=C(Cl)C(=O)c2ccccc2C1=O | 75.8% (inactive) |
| CS(=O)(=O)Nc1cccc(C(=O)NCc2ccc(N3CCOCC3)cc2)c1 | 68.2% (inactive) |
| COc1ccc(S(=O)(=O)ON=C2C=C(C)C(=O)C(C)=C2)cc1 | 69.1% (inactive) |
| CCOC(=O)c1c(Cl)c2c(n1Cc1cc(OC)cc(OC)c1)-c1oncc1CCC2 | 1.91% (active) |
| NC(=S)N/N=C1\c2ccccc2-c2c(F)c(F)c(F)c(F)c21 | 95.7% (inactive) |
| COCCOC1=C(Cl)C(=O)c2ccccc2C1=O | 8.63% (active) |
| O=C1C(OCCOc2ccccc2)=C(OCCOc2ccccc2)C(=O)c2ccccc21 | 69.4% (inactive) |
| N#Cc1c(O)c2c(c(O)c1C#N)C(=O)c1ccccc1C2=O | 145% (inactive) |
| COc1cc(/C=C/C(=O)CC(=O)/C=C/c2cc(Br)c(OC)c(OC)c2)cc(Br)c1OC | 93.7% (inactive) |
| CCN1CCN(c2ccc(Nc3ncc4ccc5ncn(C(C)C)c5c4n3)nc2)CC1 | -66% (active) |
| Nc1nc2c(s1)CCc1c-2c(Br)n(Cc2ccccc2)c1Br | 89.5% (inactive) |
| O=c1onc(-c2ccccc2)c2ccccc12 | 109% (inactive) |
| CCCCCn1c(=N)n(CC(O)COc2cccc(C)c2)c2ccccc21 (stereo unspecified) | 2.13% (active) |
| COc1ccc(-c2nn(-c3ccc(NC(=O)c4ccc(Cl)c(Cl)c4)cc3)cc2-c2ccncc2)cc1Cl | 59.4% (inactive) |
| CCC(C)Oc1cc(/C=N/NC(=O)c2cnn3c2NC(c2ccccc2)C3)ccc1OC (stereo unspecified) | -12.2% (active) |
| COc1cccc(OC)c1OC(=O)c1ccccc1 | 82.5% (inactive) |
| C=C[C@H]1C[C@@H]2C[C@@H]3[C@H]4C/C=C\C(=O)NCCCC5NC(=O)C(=C(O)/C=C/[C@@H]4CC(=O)[C@H]3[C@@H]2[C@H]1C)C5=O (stereo partly specified) | -85.4% (active) |
| Cc1nc2ccc(Cl)cc2n1C | 103% (inactive) |
| C=C1CC[C@@H]2[C@@](C)(CCC[C@]2(C)C(=O)O)[C@@H]1CC[C@H](CO)CCO | 94.8% (inactive) |

| Compound | growth |
| --- | --- |
| Fc1c[c-]c(-c2ccccn2)c(F)c1.Fc1c[c-]c(-c2ccccn2)c(F)c1.[Cl][Pt+].[Cl][Pt+].c1ccc([PH+](C[PH+](c2ccccc2)c2ccccc2)c2ccccc2)cc1 | 20.1% (inactive) |
| O=C(NCc1cccnc1)c1ccc([N+](=O)[O-])o1 | -3.32% (active) |
| COc1ccc(NS(=O)(=O)c2ccc(-c3cnc(C4CC4)o3)cc2)cc1 | 44.9% (inactive) |
| NC1=NC(c2ccccc2OS(=O)(=O)c2ccc(Br)cc2)n2c(nc3ccccc32)N1 (stereo unspecified) | 80.2% (inactive) |
| O=C(Nc1ccccc1)Oc1cccc2cccnc12 | 83% (inactive) |
| CCC12CCC3c4ccc(O)cc4CCC3C1CC(O)C2O (stereo unspecified) | 65.8% (inactive) |
| Cc1ccc(S(=O)(=O)N2CCc3ccc(O)c4c3C2Cc2ccc3c(c2-4)OCO3)cc1 (stereo unspecified) | 5.09% (active) |
| COC(=O)c1c2c(c(C)[n+]([O-])c1C)C(=O)C=C(NCc1cccc(OC)c1)C2=O | -97.7% (active) |
| O=C(c1cnn2c1NC(c1ccc(F)cc1)C2)N1CCCCC1 (stereo unspecified) | 84.8% (inactive) |
| O=C1NC(=O)C2(CCCC2C(=O)O)N1 (stereo unspecified) | 83.4% (inactive) |
| CON=C1C[C@]2(C[C@@H]3C[C@@H](C/C=C(\C)C[C@@H](C)/C=C/C=C4\CO[C@@H]5[C@H](O)C(C)=C[C@@H](C(=O)O3)[C@]45O)O2)O[C@H](/C(C)=C/C(C)C)[C@H]1C | 140% (inactive) |
| COc1cc(/C=C/C(=O)C(=Cc2ccc(F)c(F)c2)C(=O)/C=C/c2ccc(O)c(OC)c2)ccc1O | 38.3% (inactive) |
| CCOC(=O)c1[nH]c2cc(Cl)ccc2c1[C@@H](C(=O)NC(C)(C)C)N(CC)C(=O)CCCCC#Cc1cccc2c1CN(C1CCC(=O)NC1=O)C2=O (stereo partly specified) | 0.961% (active) |
| O=C1/C(=C/c2ccccc2F)CNC/C1=C\c1ccccc1F | 32.5% (inactive) |
| COc1cc(C2C3=C(COC3=O)N(CCO)c3cc4c(cc32)OCO4)cc(OC)c1O (stereo unspecified) | -11.3% (active) |
| CCCCCCCC/C=C\CCCCCCCCOc1cccc(CC(=O)NCC[N+]2(C)CCOCC2)c1 | 49.9% (inactive) |
| COc1ccccc1CNCCCCCCCCCCCCN1C(=O)c2ccc3c4c(ccc(c24)C1=O)C(=O)N(CCCCCCCCCCCCNCc1ccccc1OC)C3=O | -13.3% (active) |
| CC(C)NCC(O)COc1ccc(CCOCC2CC2)cc1 (stereo unspecified) | 99.3% (inactive) |
| Clc1ccc(C2=NN(c3ccccc3)[C@H](c3cn(-c4ccccc4)nc3-c3ccccc3)C2)cc1 | 97% (inactive) |

System: SNB-19 CNS
Assay: as above
Conditions: 10 µM unless noted

| Compound | growth |
| --- | --- |
| CC(C)OC1=C(Cl)C(=O)c2ccccc2C1=O | 90.1% (inactive) |
| CS(=O)(=O)Nc1cccc(C(=O)NCc2ccc(N3CCOCC3)cc2)c1 | 108% (inactive) |
| COc1ccc(S(=O)(=O)ON=C2C=C(C)C(=O)C(C)=C2)cc1 | 113% (inactive) |
| CCOC(=O)c1c(Cl)c2c(n1Cc1cc(OC)cc(OC)c1)-c1oncc1CCC2 | 55.8% (inactive) |
| NC(=S)N/N=C1\c2ccccc2-c2c(F)c(F)c(F)c(F)c21 | 89% (inactive) |
| COCCOC1=C(Cl)C(=O)c2ccccc2C1=O | 88.4% (inactive) |
| O=C1C(OCCOc2ccccc2)=C(OCCOc2ccccc2)C(=O)c2ccccc21 | 57.6% (inactive) |
| N#Cc1c(O)c2c(c(O)c1C#N)C(=O)c1ccccc1C2=O | 70.8% (inactive) |
| COc1cc(/C=C/C(=O)CC(=O)/C=C/c2cc(Br)c(OC)c(OC)c2)cc(Br)c1OC | 99.8% (inactive) |
| CCN1CCN(c2ccc(Nc3ncc4ccc5ncn(C(C)C)c5c4n3)nc2)CC1 | 9.26% (active) |
| Nc1nc2c(s1)CCc1c-2c(Br)n(Cc2ccccc2)c1Br | 105% (inactive) |
| O=c1onc(-c2ccccc2)c2ccccc12 | 104% (inactive) |
| CCCCCn1c(=N)n(CC(O)COc2cccc(C)c2)c2ccccc21 (stereo unspecified) | 20% (inactive) |
| COc1ccc(-c2nn(-c3ccc(NC(=O)c4ccc(Cl)c(Cl)c4)cc3)cc2-c2ccncc2)cc1Cl | 56.7% (inactive) |
| CCC(C)Oc1cc(/C=N/NC(=O)c2cnn3c2NC(c2ccccc2)C3)ccc1OC (stereo unspecified) | 38.6% (inactive) |
| COc1cccc(OC)c1OC(=O)c1ccccc1 | 104% (inactive) |
| C=C[C@H]1C[C@@H]2C[C@@H]3[C@H]4C/C=C\C(=O)NCCCC5NC(=O)C(=C(O)/C=C/[C@@H]4CC(=O)[C@H]3[C@@H]2[C@H]1C)C5=O (stereo partly specified) | -74% (active) |
| Cc1nc2ccc(Cl)cc2n1C | 99.5% (inactive) |
| C=C1CC[C@@H]2[C@@](C)(CCC[C@]2(C)C(=O)O)[C@@H]1CC[C@H](CO)CCO | 101% (inactive) |

| Compound | growth |
| --- | --- |
| Fc1c[c-]c(-c2ccccn2)c(F)c1.Fc1c[c-]c(-c2ccccn2)c(F)c1.[Cl][Pt+].[Cl][Pt+].c1ccc([PH+](C[PH+](c2ccccc2)c2ccccc2)c2ccccc2)cc1 | 17.8% (inactive) |
| O=C(NCc1cccnc1)c1ccc([N+](=O)[O-])o1 | 16.8% (inactive) |
| COc1ccc(NS(=O)(=O)c2ccc(-c3cnc(C4CC4)o3)cc2)cc1 | 67.8% (inactive) |
| NC1=NC(c2ccccc2OS(=O)(=O)c2ccc(Br)cc2)n2c(nc3ccccc32)N1 (stereo unspecified) | 98.1% (inactive) |
| O=C(Nc1ccccc1)Oc1cccc2cccnc12 | 99.3% (inactive) |
| CCC12CCC3c4ccc(O)cc4CCC3C1CC(O)C2O (stereo unspecified) | 90.1% (inactive) |
| Cc1ccc(S(=O)(=O)N2CCc3ccc(O)c4c3C2Cc2ccc3c(c2-4)OCO3)cc1 (stereo unspecified) | 52.3% (inactive) |
| COC(=O)c1c2c(c(C)[n+]([O-])c1C)C(=O)C=C(NCc1cccc(OC)c1)C2=O | -88.4% (active) |
| O=C(c1cnn2c1NC(c1ccc(F)cc1)C2)N1CCCCC1 (stereo unspecified) | 100% (inactive) |
| O=C1NC(=O)C2(CCCC2C(=O)O)N1 (stereo unspecified) | 106% (inactive) |
| CON=C1C[C@]2(C[C@@H]3C[C@@H](C/C=C(\C)C[C@@H](C)/C=C/C=C4\CO[C@@H]5[C@H](O)C(C)=C[C@@H](C(=O)O3)[C@]45O)O2)O[C@H](/C(C)=C/C(C)C)[C@H]1C | 63.3% (inactive) |
| COc1cc(/C=C/C(=O)C(=Cc2ccc(F)c(F)c2)C(=O)/C=C/c2ccc(O)c(OC)c2)ccc1O | 63.1% (inactive) |
| CCOC(=O)c1[nH]c2cc(Cl)ccc2c1[C@@H](C(=O)NC(C)(C)C)N(CC)C(=O)CCCCC#Cc1cccc2c1CN(C1CCC(=O)NC1=O)C2=O (stereo partly specified) | 28.2% (inactive) |
| O=C1/C(=C/c2ccccc2F)CNC/C1=C\c1ccccc1F | 3.94% (active) |
| COc1cc(C2C3=C(COC3=O)N(CCO)c3cc4c(cc32)OCO4)cc(OC)c1O (stereo unspecified) | 41.5% (inactive) |
| CCCCCCCC/C=C\CCCCCCCCOc1cccc(CC(=O)NCC[N+]2(C)CCOCC2)c1 | 72.3% (inactive) |
| COc1ccccc1CNCCCCCCCCCCCCN1C(=O)c2ccc3c4c(ccc(c24)C1=O)C(=O)N(CCCCCCCCCCCCNCc1ccccc1OC)C3=O | 58.1% (inactive) |
| CC(C)NCC(O)COc1ccc(CCOCC2CC2)cc1 (stereo unspecified) | 106% (inactive) |
| Clc1ccc(C2=NN(c3ccccc3)[C@H](c3cn(-c4ccccc4)nc3-c3ccccc3)C2)cc1 | 103% (inactive) |
